According to PubChem BioAssay (NCI):
The panel holds about 79,000 compounds, 15% with a hit somewhere; the sample as a whole holds those more often. A number with no mark means an inactive call. Calls of active or inactive are those of the source. No stated cut-off is given here; in the data, active means growth inhibition above about 70%; inactive means the rest.

Tests used:
[1] = NCI Yeast Anticancer Drug Screen. Data for the rad50 strain (AID 155);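 further: 0% = growth of vehicle-only cultures of the same strain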; conditions: S. cerevisiae rad50 strain growth inhibition, active compounds read high
How it was run: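 Vehicle-treated cultures provide the reference for the growth inhibition reported for compound-exposed, repair-deficient yeast.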

[2] = NCI Yeast Anticancer Drug Screen. Data for the mec2-1 strain (AID 157); conditions: S. cerevisiae mec2-1 strain, active compounds read high
How it was run: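 Growth inhibition is read against vehicle-treated controls after compound exposure of the mec2-1 yeast strain, which is defective in DNA damage repair or cell cycle control.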

[3] = NCI Yeast Anticancer Drug Screen. Data for the sgs1 mgt1 strain (AID 161);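 further: 0% = growth of cultures given vehicle only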; conditions: S. cerevisiae sgs1 mgt1 strain, active compounds read high
How it was run: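 Yeast cells carrying a defined DNA-repair defect were exposed to test compounds. Growth inhibition was measured relative to vehicle-treated controls.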

[4] = NCI Yeast Anticancer Drug Screen. Data for the cln2 rad14 strain (AID 165);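 further: 0% = growth equal to vehicle treated cultures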; conditions: S. cerevisiae cln2 rad14 strain, active compounds read high
How it was run: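 Growth inhibition, relative to vehicle-treated controls, is the read-out. The test organism is a yeast strain with defined genetic alterations, cln2 rad14.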

[5] = NCI Yeast Anticancer Drug Screen. Data for the bub3 strain (AID 167); conditions: S. cerevisiae bub3 mutant strain, active compounds read high
How it was run: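 Mutant yeast screening strain plus compound; vehicle-treated cultures serve as the 0% inhibition reference.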

[6] = NCI Yeast Anticancer Drug Screen. Data for the mlh1 rad18 strain (AID 175); conditions: S. cerevisiae mlh1 rad18 strain growth inhibition, active compounds read high
How it was run: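 Cells of a genetically altered yeast strain, deficient in DNA damage repair, were treated with compound. Their growth was then compared with that of vehicle-treated cultures to give inhibition.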

[7] = at 5.0 µM (retest, dose inferred, filed as 0.5)
[8] = at 50.0 µM (retest, dose inferred, filed as 5.0)

Row | SMILES | growth inhibition [1, 7] | growth inhibition [1, 8] | growth inhibition ([1]; at 50.0 µM) | growth inhibition [2, 7] | growth inhibition [2, 8] | growth inhibition ([2]; at 50.0 µM) | growth inhibition [3, 7] | growth inhibition [3, 8] | growth inhibition ([3]; at 50.0 µM) | growth inhibition [4, 7] | growth inhibition [4, 8] | growth inhibition ([4]; at 50.0 µM) | growth inhibition [5, 7] | growth inhibition [5, 8] | growth inhibition ([5]; at 50.0 µM) | growth inhibition [6, 7] | growth inhibition [6, 8] | growth inhibition ([6]; at 50.0 µM)
1 | C/C(CCn1[nH]c(=O)ccc1=O)=N\Nc1ccc([N+](=O)[O-])cc1[N+](=O)[O-] | 44% | 97% (active) | 67.3% | 20% | 98% (active) | -0.6% | 27% | 98% (active) | 19.6% | 23% | 81% (active) | 24.4% | 32% | 98% (active) | 25.9% | 45% | 98% (active) | 73.2% (active)
2 | CC12CCC3c4cc(O)ccc4CCC3C1CCC2O (stereo not given) | 4% | 54% | 50.2% | -4% | 51% | 26.5% | 1% | 81% (active) | 58.2% | -6% | 41% | 24.8% | -1% | 54% | 55.4% | 4% | 67% | 37%
3 | CC(=O)Nc1ccccc1C(O)(c1ccccc1)c1ccccc1 | -2% | 0% | 14.4% | -5% | -2% | 35.2% | -5% | 1% | 16.4% | 2% | -2% | 9.45% | -2% | 2% | 14.7% | -5% | 1% | -31.2%
4 | Cn1ncc2c(NCc3ccc(Cl)cc3)nc(Cl)nc21 | 7% | 97% (active) | 98.2% (active) | -1% | 98% (active) | 96.5% (active) | 8% | 97% (active) | 98% (active) | 2% | 95% (active) | 99.2% (active) | 2% | 97% (active) | 98.9% (active) | 0% | 97% (active) | 98.5% (active)
5 | Cc1ccc[n+](CC(=O)C2CCC3CC4CCCCC4CC3C2)c1 (stereo not given) | -2% | 38% | 22.4% | -1% | 34% | 17.7% | -27% | 19% | 37.4% | 0% | 31% | -3.75% | 1% | 29% | 18.8% | -2% | 43% | 59%
6 | CCCNC(=S)N/N=C(/C)c1nccc2ccccc12 | 9% | 86% (active) | 38.1% | 4% | 98% (active) | 20.4% | 7% | 88% (active) | 70% (active) | -8% | 7% | 17.9% | 0% | 78% (active) | 14.8% | 3% | 93% (active) | 29.4%
7 | O=C1C(Cl)=C(N2C(=O)CCCC2=O)C(=O)c2ccccc21 | 100% (active) | 99% (active) | 89.2% (active) | 100% (active) | 99% (active) | 90.2% (active) | 100% (active) | 99% (active) | 91.5% (active) | 99% (active) | 99% (active) | 89.8% (active) | 100% (active) | 99% (active) | 89.1% (active) | 99% (active) | 99% (active) | 88.3% (active)
8 | C(=Nc1ccccc1)c1cn(Cc2ccccc2)c2ccccc12 | 90% (active) | 95% (active) | 83.1% (active) | 99% (active) | 99% (active) | -10.2% | 99% (active) | 99% (active) | 64.7% | 100% (active) | 99% (active) | -12.6% | 99% (active) | 99% (active) | 11.6% | 99% (active) | 97% (active) | 36.9%
9 | CNc1ccc(C(=O)NC(CCCCNC(=O)OCc2ccccc2)C(=O)OC)cc1 (stereo not given) | -3% | -1% | 93.8% (active) | 1% | 10% | 95% (active) | -18% | -17% | 97.9% (active) | -5% | 2% | 58.1% | -4% | 0% | 95.6% (active) | 2% | -9% | 98.6% (active)
10 | CC(C)(C)c1cc(C(P(=O)(c2ccccc2)c2ccccc2)P(=O)(c2ccccc2)c2ccccc2)cc(C(C)(C)C)c1O | 3% | 96% (active) | 97.9% (active) | -5% | 92% (active) | 93.7% (active) | -8% | 97% (active) | 98.1% (active) | 2% | 88% (active) | 94.7% (active) | -4% | 93% (active) | 96.3% (active) | -3% | 92% (active) | 96.7% (active)
